# Only some compounds are listed: those with a hit (about 2.9% of all), similar ones and a draw of the others.
# FBA Mtb inh: inhibits M. tuberculosis FBA enzyme; 360,000 compounds, 2.3% hits; P9WQA3; purified M. tuberculosis FBA, fluorescence read-out; inhibition, % at 1 µM;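 also: 0% = vehicle and 100% = reference inhibitor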
# Target sequence (P9WQA3 whole entry, looked up): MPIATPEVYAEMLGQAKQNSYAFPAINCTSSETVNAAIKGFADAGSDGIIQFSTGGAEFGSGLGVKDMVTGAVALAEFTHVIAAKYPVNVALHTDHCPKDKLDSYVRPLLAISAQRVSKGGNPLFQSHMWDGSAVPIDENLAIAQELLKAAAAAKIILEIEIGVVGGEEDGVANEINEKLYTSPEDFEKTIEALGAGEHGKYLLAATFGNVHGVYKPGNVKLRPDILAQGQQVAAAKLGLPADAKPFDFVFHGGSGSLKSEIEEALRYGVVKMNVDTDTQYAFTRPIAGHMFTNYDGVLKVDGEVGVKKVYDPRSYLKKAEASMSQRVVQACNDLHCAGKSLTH
# BioA inh: BioA (M. tuberculosis) enzyme inhibition | purified M. tuberculosis BioA enzyme, plate reader | inhibition, % at 9.99 µM | 360,000 compounds, 0.096% hits; in the data active = inhibition above about 40%
# Mtb hypoxia inh: inhibitors of hypoxia-regulated fluorescent reporter in Mycobacterium tuberculosis | AID 1159583 | M. tuberculosis hypoxia-regulated fluorescent reporter, fluorescence | fluorescence inhibition, % (concentration not given with the values) | 300,000 compounds, 0.1% hits; in the data active = fluorescence inhibition mostly above about 23%, no sharp cut-off; inactive = mostly below about 17%
# GDH-TPI counter-1: counter-screen for M. tuberculosis FBA inhibitors: GDH-TPI coupled enzymes | GDH-TPI coupled enzyme counterscreen, NADH absorbance | AID 588335 | inhibition, % at 4.8 µM | 360,000 compounds, 1.2% hits; in the data active = inhibition above about 30%;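 also: 0% = DMSO wells and 100% = wells lacking the enzyme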
# FadD28 binding: inhibitors of Mycobacterium tuberculosis FadD28 bisubstrate binding; inhibition, % at 12.5 µM; FadD28 bisubstrate probe binding, fluorescence polarization; 360,000 compounds, 0.22% hits; AID 588549; in the data active = inhibition above about 8.5%, passing the limit was not always enough
# Mtb FBA confirm: Mtb FBA inhibition, confirmed. inhibition, % at 1 µM. purified M. tuberculosis FBA, fluorescence read-out. 5,600 compounds, 78% hits. shares compounds with FBA Mtb inh;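 also: 0% = vehicle wells and 100% = reference inhibitor wells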
# GDH-TPI counter-2: counter-screen for M. tuberculosis FBA inhibitors: GDH-TPI coupled enzyme inhibition; shares compounds with FBA Mtb inh; GDH-TPI coupled enzyme counterscreen, fluorescence; inhibition, % at 1 µM; 5,600 compounds, 81% hits; in the data active = inhibition above about 10%
# An asterisk follows results filed as active; · = no result given; + = active, no number. Rule as the data show it, unless noted: active = inhibition above about 27%; inactive = the rest.
SMILES,FBA Mtb inh,BioA inh,Mtb hypoxia inh,GDH-TPI counter-1,FadD28 binding,Mtb FBA confirm,GDH-TPI counter-2
O=C(CCC(=O)N1CCOCC1)c1ccc(F)cc1,-3,·,11,-8,-4,·,·
COc1cc2cc(CN(CCO)S(=O)(=O)c3ccccc3Cl)c(=O)[nH]c2cc1OC,49*,·,7,33*,-1,118*,101*
Cc1coc2c1c(C)cc1oc(=O)c(CC(=O)N[C@H](C(=O)O)C(C)C)c(C)c12,76*,-2,-5,11,-1,51*,49*
Cc1nn(-c2ccccc2)c2sc(C(=O)N(CC(=O)NC3CCCC3)Cc3ccco3)cc12,6,1,·,14,-3,·,·
Cc1[nH]c2ccc(C(=O)N3CCN(c4ccc(F)cc4)CC3)cc2c1C,30*,-3,2,9,0,158*,120*
Cc1ccc(-c2cc(C(=O)NCCCn3ccnc3)c3ccccc3n2)s1,110*,3,6,9,-3,154*,125*
Cc1oc2c(c(C)cc3oc(=O)c(CC(=O)NCCCO)c(C)c32)c1C,20,0,18,8,-2,·,·
CC(=O)c1sc(NC(=O)COc2ccccc2)nc1C,-2,0,18,10,0,·,·
CSc1scc2c1-c1nc(SCC(=O)C(C)(C)C)ncc1CC2,30*,·,7,-5,-5,67*,48*
c1ccc(N2N=C(c3cccs3)CC2c2ccco2)cc1 (stereo not given),78*,-1,·,20,1,14,10*
C[C@@]12C(=O)N(Cc3ccc(Cl)cc3)CC(=O)N1C1c3ccccc3OCC1C2c1ccccc1 (stereo not given in full),·,·,-5,·,·,·,·
C[C@H]1CN([C@@H](C)CO)C(=O)c2cccc(N(C)C)c2O[C@@H]1CN(C)S(=O)(=O)c1ccc(F)cc1,·,0,·,·,·,·,·
Oc1ccc(Br)cc1C=Nc1ccc2c3c(cccc13)CC2,38*,·,2,6,0,+,+
C[C@@H]1CN([C@@H](C)CO)C(=O)Cc2cc(NC(=O)Cn3cnnn3)ccc2O[C@H]1CN(C)C(=O)Nc1ccccc1,·,0,·,·,·,·,·
O=C(Nc1cccnc1)C1Cc2c(-c3ccc4c(c3)OCO4)ccnc2O1 (stereo not given),54*,23,·,2,1,+,162*
COCCNC(=O)c1cc2c(=O)[nH]c3ccccc3c2s1,78*,1,10,19,-2,102*,84*
CCOc1cc(C2Nc3ccccc3C(=O)N2c2ccccc2)ccc1O (stereo not given),10,7,0,25,-1,·,·
CN(C)c1ccccc1C(=O)c1ccccc1N(C)C,1,2,10,29,0,·,·
CC(C)Cn1c(-c2cccs2)nc2ccccc21,51*,2,17,5,-8,+,152*
Cc1noc(C)c1NC(=O)N(C)C[C@@H]1Oc2ncc(C#CC3CC3)cc2C(=O)N([C@H](C)CO)C[C@H]1C,·,0,·,·,·,·,·
Cc1cc2nc(CS)[nH]c2cc1C,8,-3,-2,6,1,·,·
Cc1coc2c1c(C)cc1oc(=O)c(CC(=O)N[C@@H](C)C(=O)O)c(C)c12,38*,-1,-8,-6,-6,+,+
CCC(C)n1c(=N)c(C#N)cc2c(=O)n3ccccc3nc21 (stereo not given),16,-3,12,-2,-1,·,·
CCN(C(=S)Nc1cc(S(=O)(=O)N2CCOCC2)ccc1Cl)c1cccc2ccccc12,48*,·,-6,-1,-2,82*,56*
Cc1cn2nc(N)c3ccccc3c2n1,42*,-1,5,1,1,+,+
SMILES,FBA Mtb inh,BioA inh,Mtb hypoxia inh,GDH-TPI counter-1,FadD28 binding,Mtb FBA confirm,GDH-TPI counter-2
C[C@@H]1CN([C@@H](C)CO)C(=O)c2cc(-c3cccnc3)cnc2O[C@H]1CN(C)C(=O)C1CCC1,·,-1,·,·,·,·,·
CC(C)NC(=O)COc1ccc2c(c1)C(=O)CC(C)(C)O2,71*,0,15,9,0,+,186*
CCOC(=O)c1c(CC(C)C)csc1N=CC1C(=O)CC(C)(C)CC1=O,·,·,5,·,·,·,·
NC(=S)NN=C1CC(c2ccc3c(c2)OCCCO3)Oc2ccc(F)cc21 (stereo not given),·,·,12,·,·,·,·
Cc1ccc(-c2nn3c(C)nnc3s2)cc1N,16,-1,1,19,-1,·,·
C[C@@H]1CN([C@H](C)CO)C(=O)c2cc(NC(=O)Nc3ccc(C(F)(F)F)cc3)ccc2O[C@@H]1CN(C)S(=O)(=O)c1cn(C)cn1,·,1,·,·,·,·,·
Cc1nc2oc3c(NCc4ccccn4)ncnc3c2c2c1COC(C)(C)C2,94*,8,5,9,-1,86*,74*
N#Cc1c(C(F)(F)F)cc(-c2ccco2)nc1SCc1ccncc1,29*,1,9,0,-4,56*,32*
O=C(Nc1ccc(C(=O)O)cc1)C(=Cc1ccc2c(c1)OCO2)NC(=O)c1cccc(Br)c1,·,·,-2,·,·,·,·
Cn1c(-c2ccc(CN3CCCCC3)o2)nc2ccccc21,33*,0,·,4,-3,20,12*
Fc1ccc(/C=N/Nc2cc(N3CCOCC3)ncn2)cc1,1,0,·,16,-4,·,·
COc1ccc(C=NNc2nnc(C)n2N)cc1OC(C)=O,·,·,11,·,·,·,·
N#CCc1nn2c(-c3ccccc3)ccnc2c1C#N,69*,1,-5,14,·,121*,91*
Fc1ccc(C2CC(c3ccco3)=NN2c2ccccc2)cc1 (stereo not given),60*,-1,6,8,-1,+,+
O=C(Nc1cccc2ccccc12)N1CCN(c2ccc(F)cc2)CC1,30*,-1,-5,5,0,54*,55*
Cc1ccccc1NC(=O)C1CC(Cl)=CCC1C(=O)O (stereo not given),-1,0,5,-5,0,·,·
COc1cc(C(=O)NCC(=O)OC(C)C(=O)Nc2ncc(Cl)cc2Cl)cc(OC)c1OC (stereo not given),48*,·,9,-4,1,69*,74*
COc1ccc(/C=N/NC(=O)c2nc(Cl)c(Cl)c(N)c2Cl)cc1COc1ccc(F)cc1F,29*,3,·,24,-4,4,-2
c1ccc(CC2CN=C(Nc3ccccc3)N2CC2CCCCC2)cc1 (stereo not given),·,·,0,·,·,·,·
CN(Cc1ccccc1)C(=O)COC(=O)Cc1ccc(Cl)cc1,-3,·,14,1,-6,·,·
COc1ccc(S(=O)(=O)N2CCN(Cc3ccc(OC)c(OC)c3)CC2)cc1,29*,-1,4,7,-1,40*,42*
